Screening results: PubChem, National Center for Advancing Translational Sciences (NCATS)
Many of the other results were omitted from the sample, so hits are more common in it than they were.
Pf Dd2 growth: qHTS Primary assay for Inhibitors of Plasmodium falciparum Dd2 growth in vitro; P. falciparum Dd2 growth, SYBR Green, 72 h; Potency, µM (highest dose often 28.9 µM), inactives show top-dose activity, negative = inhibition, usual class: inhibitors; actives 4.3% (n = 120,000); active = well fitted inhibition curve with a large enough effect;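 note: plate controls were DMSO vehicle for no effect and reference drug for full effect; nearly all actives have a fitted effect of over 65% in size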
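Readout: SYBR Green fluorescence, 485 nm excitation, 535 nm emission, after ~16 h lysis at 37C. Before that, Dd2-infected red cells (2.5% hematocrit) grew 72 h with compound, 29 uM top final concentration.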
Active calls of the source: *; i = inactive; [ ] = dose if it differs, or a comment. Potency is the fitted concentration of half-maximal effect.

SMILES | Pf Dd2 growth
O=C(c1ccc(F)cc1F)N1CCC2(CC1)OCC(C(=O)N1CCOCC1)N2C(=O)c1ccccc1 (stereo not given) | -5%
CCS(=O)(=O)N1CCC(c2noc(COCC3CC3)n2)CC1 | -3%
COc1cc(C2Nc3ccccc3-c3cc(C)nn32)ccc1O (stereo not given) | 1%
COc1ccc(-n2nc(C3CCN(Cc4cccc5ccccc45)CC3)[nH]c2=O)cc1 | i
CCCn1c2ccccc2c2cnn(CC(=O)NC(C)CC)c(=O)c21 (stereo not given) | 5%
COCCOCC(=O)N1CC(Oc2ccccc2-c2nc(C3CC3)no2)C1 | -10%
CCOc1ccccc1C(=O)N1CCC2(CC1)N=C(c1cccc(Br)c1)NO2 | -9%
O=C1NCCN(Cc2cccc(Oc3ccccc3)c2)C1CC(=O)N1CCCOCC1 (stereo not given) | -7%
COC(=O)c1ccc2nc(CO[C@H]3CN(Cc4cccnc4)C[C@H]3F)[nH]c2c1 | -21%[44.1 µM]
O=C(CC1CCOC2(CCN(S(=O)(=O)Cc3ccccc3)CC2)C1)N1CCCC1 (stereo not given) | i
COc1cccc(C2C(C(=O)Nc3ccc(Cl)cc3)=C(C)Nc3nc4ccccc4n32)c1 (stereo not given) | -22%
Cc1ccccc1Nc1c(-c2c[nH]c3ccccc23)nc2cccc(C)n12 | 20%
CC(=O)Nc1ccc(NC(=O)c2ccc3c(c2)N(Cc2cccc(Cl)c2)C(=O)c2ccccc2S3(=O)=O)cc1 | -25%
CCOc1ccc(NC(=O)CCNc2c(C)nc3cnccn23)cc1 | -17%
CCS[C@H]1CCN2C(=O)c3cc(-c4ccccc4)ccc3NC(=O)[C@H]12 | 11µM*
CCOc1ccc(/C=C/C(=O)Nc2ccc3nc(N(CC)CC)cc(C)c3c2)cc1OC | 1µM*
CCOc1ccc(-c2cn3c(n2)sc2cc(C(=O)NCCc4ccc(OC)c(OC)c4)ccc23)cc1 | 3.5µM*
Cc1nn2c(c1-c1ccccc1OCc1ccccc1)N(C(=O)C(C)C)CCC2 | i
COc1ccc(Cn2c3c(c(=O)n2Cc2ccccc2)CCN(Cc2cccc(O)c2)C3)cc1 | i
C#CCNC(=O)CC[C@H]1CNC(=O)[C@@H]2[C@@H](CCN2Cc2ccc(C)cc2)N1C | i
O=C(NCc1ccc(F)cc1)c1nc(-c2ccc(Cl)cc2)c2ccccn12 | 10µM*
CNC(=O)[C@H]1C[C@H](Oc2ccccc2)CN1Cc1ccc(OC(C)C)cc1 | -12%
CN(C)CCNC(=O)c1ccc(-n2c(-c3ccccc3)cc3c2CCCCC3)cc1 | 0.35µM*
COC(=O)c1c(C)sc(-c2c(-c3ccc4c(c3)OCCO4)[nH]c3c2c(=O)n(C)c(=O)n3C)c1O | -7%
Cn1cc(CC(=O)N2CCCc3ncc(C(=O)NCc4ccoc4)cc32)c2ccccc21 | i
SMILES | Pf Dd2 growth
CC(=O)c1ccc(NC(=O)O[C@@H]2CO[C@H]3[C@@H]2OC[C@@H]3NC(=S)NC2CCCCC2)cc1 | -13%
COc1cccc(CN2CCC(C(Cc3ccccc3F)N(C)C(=O)c3cccs3)CC2)c1O (stereo not given) | i
COCCN1C(=O)[C@@H]2C[C@@H](CN2Cc2ccccc2)Oc2ccccc21 | i
Fc1ccc2nc([C@H]3CCN(Cc4cccs4)C3)[nH]c2c1 | 11µM*
COC(=O)[C@H]1CN(C(=O)c2cccnc2)CCN1C(=O)C1CCCCC1 | i
COc1ccc(S(=O)(=O)c2c(O)c3ccc(C(=O)NCc4ccc(Cl)cc4)cc3[nH]c2=O)cc1 | -3%
COC(=O)c1ccc2nc(C[C@@H]3C[C@@H](C(C)C)[C@H](CNCc4ccccc4F)C=C3C)[nH]c2c1 | 4.5µM*
O=C(CN1CC2CC(C1)[C@H]1CCCC(=O)N1C2)NCCC1=CCCCC1 (stereo not given in full) | -12%
Cc1cccc(NS(=O)(=O)c2ccc3[nH]c(=O)ccc3c2)c1C | 8.9µM*
O=C1NCc2ccccc2CC12CCN(Cc1cc(F)ccc1F)C2 (stereo not given) | -16%
CN(CCCc1cnn(C)c1)C(=O)C1CNCCO1 (stereo not given) | 19%
N#CCCN1CCN(C(=O)CCc2cc3ccccc3[nH]c2=O)CC1 | -24%
CC1CCN(Cc2ccccc2OCC(O)CN2CCSCC2)CC1 (stereo not given) | 4.5µM*
CCCCN(CC)CCCNC(=O)c1cc2c(-c3ccc(OC)c(OC)c3)nn(C)c2s1 | 7.9µM*
N#Cc1cccc(-c2cn3c(n2)N(C(=O)c2ccco2)CCC3)c1 | -17%
Cc1noc(-c2nc(-c3ccc(Br)cc3)no2)n1 | 5%
COc1ccc(-c2noc(-c3cccn3CC(=O)NC3CCCC3)n2)cc1F | i
Cc1nc(-c2c3n(c(=O)n(CC(=O)Nc4ccc5c(c4)OCO5)c2=O)CCCCC3)no1 | -11%
CCNC(=O)N[C@@H]1C=C[C@@H](c2c(C)nn(-c3ccc(OC)cc3)c2C)C1 | 10µM*
COCCCN(CCC(=O)NCCC(C)C)C(=O)c1ccoc1 | 7%
CC[C@H]1CN(C(=O)C(C)(C)C)CC[C@H]1CC(=O)NCc1ccco1 | -13%[44.1 µM]
c1ccc(-c2noc(-c3ccn4c(CN5CCN(c6ccccc6)CC5)nnc4c3)n2)cc1 | -19%
COc1ccc(CN2CCC3(CC2)Cc2ccccc2CNC3=O)cc1 | -3%
CCOC(=O)Cc1cc(C(=O)Nc2ccc(Br)cc2)sc1-c1ccc(C)cc1 | 7.1µM*
CC(C)NC(=O)NC[C@H]1OC[C@@H](NCc2cccc(C#N)c2)[C@@H]1O | -18%[44.1 µM]
SMILES | Pf Dd2 growth
CC(C)c1ccc(NC(=O)Cn2c(=O)n(Cc3nc(-c4ccccc4)no3)c(=O)c3cc4c(cc32)OCO4)cc1 | -8%
CN(CCCc1cnn(C)c1)C(=O)[C@H]1CNC[C@@H](C(=O)N2CCOCC2)C1 | -3%
COc1ccc(C(=O)N[C@@H]2CN(C(=O)Nc3ccc(OC(F)(F)F)cc3)CCC[C@H]2O)cc1 | 5µM*
O=[S+]1([O-])NCC2(CCN(Cc3ccc(F)cc3)C2)Nc2ccccc21 (stereo not given) | -27%
COc1ccc(C(=O)N2CCN(C(=O)N3CC4CC(C3)[C@H]3CCCC(=O)N3C4)CC2)cn1 (stereo not given in full) | -17%
CCn1c2c(c(=O)n1-c1ccccc1)CCN(C(=O)c1scnc1C)C2 | 29%[44.1 µM]
O=C(Nc1ccc2c(N3CCOCC3)ncnc2c1)c1ccccc1C(F)(F)F | i
NC(=O)CCn1cc(CN(CCO)Cc2ccccc2F)c2ccccc21 | 2.2µM*
O=C(c1cccnn1)N1CC(F)(F)C[C@H]1c1nc(C2CC2)no1 | 11%
CC(C)c1nnc(C2CN(C(=O)Cc3ccsc3)CC23CCOCC3)o1 (stereo not given) | -14%
CNC(=O)C1(N2CCC[C@H]2C(=O)N2CCCCCC2)COC1 | 40%[44.1 µM]
CCOc1cc(-c2nc(C3CC(=O)N(c4ccc(OC)cc4)C3)no2)cc(OCC)c1OCC (stereo not given) | -1%
